Here are results for four sequences from article PMC11006913.

Changes are numbered by the printed parent chain.

Common to all, as to assay: PBM; 200 nM protein, PBS
Details in all cases: dsDNA, one strand shown

For experiment [1], the target named is HOXB4 (Homo sapiens, UniProt P17483 148-234).
Experiment [2] addresses HOXC9 (Homo sapiens, UniProt P31274 178-260, K195R).
The target in experiment [3] is T1, PAX4 (Homo sapiens, UniProt O43316 9-242, R200K).
T1 sequence: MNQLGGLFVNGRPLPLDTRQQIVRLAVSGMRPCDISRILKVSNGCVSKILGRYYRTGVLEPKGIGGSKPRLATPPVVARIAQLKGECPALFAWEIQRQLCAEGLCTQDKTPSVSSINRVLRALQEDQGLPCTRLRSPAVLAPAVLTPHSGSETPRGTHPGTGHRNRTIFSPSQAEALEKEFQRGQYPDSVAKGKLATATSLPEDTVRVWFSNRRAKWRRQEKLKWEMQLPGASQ

The target in experiment [4] is T2, PAX4 (Homo sapiens, UniProt O43316 9-242).
T2 sequence: T1 sequence with K192R

For experiment [5], the target named is HOXB4 (Homo sapiens, UniProt P17483 148-234, V174I).
The target of experiment [6] is HOXC9 (Homo sapiens, UniProt P31274 178-260).
In experiment [7] the target is T3, PAX4 (Homo sapiens, UniProt O43316 9-242, R200Q).
T3 sequence: T1 sequence with K192Q

For experiment [8], the target named is HOXC9 (Homo sapiens, UniProt P31274 178-260, R193K).
The target of experiment [9] is T4, PAX4 (Homo sapiens, UniProt O43316 9-242, F177V).
T4 sequence: T1 sequence with F169V, K192R

Experiment [10] deals with T5, PAX4 (Homo sapiens, UniProt O43316 9-242, F177Y).
T5 sequence: T1 sequence with F169Y, K192R

In experiment [11] the target is HOXC9 (Homo sapiens, UniProt P31274 178-260, R222W).
Experiment [12] addresses T6, PAX4 (Homo sapiens, UniProt O43316 9-242, R227W).
T6 sequence: T1 sequence with K192R, R219W

In experiment [13] the target is HOXA4 (Homo sapiens, UniProt Q00056 201-287, W262R).
Experiment [14] deals with HOXA2 (Homo sapiens, UniProt O43364 129-215, R185T).
For experiment [15], the target named is HOXA4 (Homo sapiens, UniProt Q00056 201-287, R217L).
In experiment [16] the target is HOXA2 (Homo sapiens, UniProt O43364 129-215, R185K).
Experiment [17] concerns the target HOXA4 (Homo sapiens, UniProt Q00056 201-287).
The target of experiment [18] is HOXA2 (Homo sapiens, UniProt O43364 129-215, Y150S).
The target in experiment [19] is HOXA4 (Homo sapiens, UniProt Q00056 201-287, W262F).
Experiment [20] deals with HOXA2 (Homo sapiens, UniProt O43364 129-215).
In experiment [21] the target is HOXA7 (Homo sapiens, UniProt P31268 116-202).
In another experiment the target is T7, VENTX (Homo sapiens, UniProt O95231 78-163, Y115F).
T7 sequence: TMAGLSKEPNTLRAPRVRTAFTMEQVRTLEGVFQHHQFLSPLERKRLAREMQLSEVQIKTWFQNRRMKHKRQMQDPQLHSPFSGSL

Experiment [22] has as its target HOXB6 (Homo sapiens, UniProt P17509 132-218, K202E).
Experiment [23] has as its target VAX1 (Homo sapiens, UniProt Q5SQQ9 86-172).
Experiment [24] addresses VAX1 (Homo sapiens, UniProt Q5SQQ9 86-172, T142I).
In experiment [25] the target is HOXA7 (Homo sapiens, UniProt P31268 116-202, W177C).
For experiment [26], the target named is VAX1 (Homo sapiens, UniProt Q5SQQ9 86-172, K157R).
Experiment [27] addresses HOXB6 (Homo sapiens, UniProt P17509 132-218).

Sequence of HOXB4 (Homo sapiens, UniProt P17483 148-234, V174I) (P17483 148-234 V174I): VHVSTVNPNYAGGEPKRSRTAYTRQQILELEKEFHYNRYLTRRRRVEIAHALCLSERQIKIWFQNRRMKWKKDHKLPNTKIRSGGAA
Sequence of HOXB4 (Homo sapiens, UniProt P17483 148-234) (P17483 148-234): as the sequence (P17483 148-234 V174I) above, with I27V counted along it
Sequence of HOXC9 (Homo sapiens, UniProt P31274 178-260, R222W) (P31274 178-260 R222W): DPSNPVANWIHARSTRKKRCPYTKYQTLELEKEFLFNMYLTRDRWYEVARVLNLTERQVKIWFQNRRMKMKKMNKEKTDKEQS
Sequence of HOXA4 (Homo sapiens, UniProt Q00056 201-287) (Q00056 201-287): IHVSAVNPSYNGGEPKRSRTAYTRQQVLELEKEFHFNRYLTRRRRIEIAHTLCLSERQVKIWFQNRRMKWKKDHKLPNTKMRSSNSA
Sequence of HOXA4 (Homo sapiens, UniProt Q00056 201-287, W262F) (Q00056 201-287 W262F): as the sequence (Q00056 201-287) above, with W62F counted along it
Sequence of HOXC9 (Homo sapiens, UniProt P31274 178-260, K195R) (P31274 178-260 K195R): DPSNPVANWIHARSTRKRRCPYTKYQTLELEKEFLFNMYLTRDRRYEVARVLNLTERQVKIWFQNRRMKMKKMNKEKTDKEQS
Sequence of HOXA2 (Homo sapiens, UniProt O43364 129-215, R185K) (O43364 129-215 R185K): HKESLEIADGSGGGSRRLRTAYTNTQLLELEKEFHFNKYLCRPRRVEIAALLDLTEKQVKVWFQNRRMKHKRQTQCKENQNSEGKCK
Sequence of HOXA2 (Homo sapiens, UniProt O43364 129-215, R185T) (O43364 129-215 R185T): as the sequence (O43364 129-215 R185K) above, with K57T counted along it
Sequence of HOXA4 (Homo sapiens, UniProt Q00056 201-287, W262R) (Q00056 201-287 W262R): as the sequence (Q00056 201-287) above, with W62R counted along it
Sequence of HOXA2 (Homo sapiens, UniProt O43364 129-215) (O43364 129-215): as the sequence (O43364 129-215 R185K) above, with K57R counted along it
Sequence of HOXA4 (Homo sapiens, UniProt Q00056 201-287, R217L) (Q00056 201-287 R217L): as the sequence (Q00056 201-287) above, with R17L counted along it
Sequence of HOXC9 (Homo sapiens, UniProt P31274 178-260, R193K) (P31274 178-260 R193K): as the sequence (P31274 178-260 R222W) above, with R16K, W45R counted along it
Sequence of HOXA2 (Homo sapiens, UniProt O43364 129-215, Y150S) (O43364 129-215 Y150S): as the sequence (O43364 129-215 R185K) above, with Y22S, K57R counted along it
Sequence of HOXC9 (Homo sapiens, UniProt P31274 178-260) (P31274 178-260): as the sequence (P31274 178-260 R222W) above, with W45R counted along it
Sequence of HOXA7 (Homo sapiens, UniProt P31268 116-202) (P31268 116-202): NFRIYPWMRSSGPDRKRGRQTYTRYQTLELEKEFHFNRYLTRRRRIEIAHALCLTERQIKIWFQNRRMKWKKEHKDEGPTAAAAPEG
Sequence of HOXA7 (Homo sapiens, UniProt P31268 116-202, W177C) (P31268 116-202 W177C): as the sequence (P31268 116-202) above, with W62C counted along it
Sequence of VAX1 (Homo sapiens, UniProt Q5SQQ9 86-172, T142I) (Q5SQQ9 86-172 T142I): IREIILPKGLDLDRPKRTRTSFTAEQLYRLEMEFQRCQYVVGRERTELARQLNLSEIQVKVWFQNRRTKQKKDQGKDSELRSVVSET
Sequence of VAX1 (Homo sapiens, UniProt Q5SQQ9 86-172) (Q5SQQ9 86-172): as the sequence (Q5SQQ9 86-172 T142I) above, with I57T counted along it
Sequence of HOXB6 (Homo sapiens, UniProt P17509 132-218) (P17509 132-218): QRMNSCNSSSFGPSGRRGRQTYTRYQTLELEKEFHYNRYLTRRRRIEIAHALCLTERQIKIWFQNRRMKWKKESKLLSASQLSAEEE
Sequence of VAX1 (Homo sapiens, UniProt Q5SQQ9 86-172, K157R) (Q5SQQ9 86-172 K157R): as the sequence (Q5SQQ9 86-172 T142I) above, with I57T, K72R counted along it
Sequence of HOXB6 (Homo sapiens, UniProt P17509 132-218, K202E) (P17509 132-218 K202E): as the sequence (P17509 132-218) above, with K71E counted along it

With AGGGGGGG, the binding signal with HOXB4 [1] was 7.37 upbm affinity estimate (log intensity, higher = more binding, comparable within an allelic series); with HOXC9 [2] it was 9.2 upbm affinity estimate (log intensity, higher = more binding, comparable within an allelic series); with PAX4 [3] it was 9.12 upbm affinity estimate (log intensity, higher = more binding, comparable within an allelic series); with PAX4 [4], 9.16 upbm affinity estimate (log intensity, higher = more binding, comparable within an allelic series); with HOXB4 [5], 7.23 upbm affinity estimate (log intensity, higher = more binding, comparable within an allelic series); with HOXC9 [6], 9.24 upbm affinity estimate (log intensity, higher = more binding, comparable within an allelic series). Besides, the binding signal with PAX4 [7] was 9.15 upbm affinity estimate (log intensity, higher = more binding, comparable within an allelic series); with HOXC9 [8] it was 9.31 upbm affinity estimate (log intensity, higher = more binding, comparable within an allelic series); with PAX4 [9] it was 8.93 upbm affinity estimate (log intensity, higher = more binding, comparable within an allelic series); with PAX4 [10], 9.09 upbm affinity estimate (log intensity, higher = more binding, comparable within an allelic series); with HOXC9 [11], 9.11 upbm affinity estimate (log intensity, higher = more binding, comparable within an allelic series); with PAX4 [12] it was 9.07 upbm affinity estimate (log intensity, higher = more binding, comparable within an allelic series).

With TATAATGA, the binding signal with HOXB4 [1] was 13 upbm affinity estimate (log intensity, higher = more binding, comparable within an allelic series); with HOXA4 [13], 10.5 upbm affinity estimate (log intensity, higher = more binding, comparable within an allelic series); with HOXA2 [14], 12 upbm affinity estimate (log intensity, higher = more binding, comparable within an allelic series); in the experiment with HOXA4 [15] it was 11.9 upbm affinity estimate (log intensity, higher = more binding, comparable within an allelic series); in the experiment with HOXB4 [5], 13.5 upbm affinity estimate (log intensity, higher = more binding, comparable within an allelic series); with HOXA2 [16], 12.8 upbm affinity estimate (log intensity, higher = more binding, comparable within an allelic series). Also, the binding signal is 13.6 upbm affinity estimate (log intensity, higher = more binding, comparable within an allelic series) in the experiment with HOXA4 [17]; 10.9 upbm affinity estimate (log intensity, higher = more binding, comparable within an allelic series) with HOXA2 [18]; 11.2 upbm affinity estimate (log intensity, higher = more binding, comparable within an allelic series) with HOXA4 [19]; 12.1 upbm affinity estimate (log intensity, higher = more binding, comparable within an allelic series) with HOXA2 [20].

For the sequence CCTACCGC, the binding signal is 7.61 upbm affinity estimate (log intensity, higher = more binding, comparable within an allelic series) with HOXB4 [1]; 9.66 upbm affinity estimate (log intensity, higher = more binding, comparable within an allelic series) with HOXC9 [2]; 7.56 upbm affinity estimate (log intensity, higher = more binding, comparable within an allelic series) in the experiment with HOXB4 [5]; 9.63 upbm affinity estimate (log intensity, higher = more binding, comparable within an allelic series) with HOXC9 [6]; 9.56 upbm affinity estimate (log intensity, higher = more binding, comparable within an allelic series) with HOXC9 [8]; 9.71 upbm affinity estimate (log intensity, higher = more binding, comparable within an allelic series) in the experiment with HOXC9 [11].

In the case of TAATGACA, the binding signal was 13 upbm affinity estimate (log intensity, higher = more binding, comparable within an allelic series) with HOXB4 [1]; 10.6 upbm affinity estimate (log intensity, higher = more binding, comparable within an allelic series) in the experiment with HOXA4 [13]; 11.2 upbm affinity estimate (log intensity, higher = more binding, comparable within an allelic series) with HOXA7 [21]; 11.5 upbm affinity estimate (log intensity, higher = more binding, comparable within an allelic series) with VENTX; 10 upbm affinity estimate (log intensity, higher = more binding, comparable within an allelic series) with HOXB6 [22]; 12.6 upbm affinity estimate (log intensity, higher = more binding, comparable within an allelic series) with HOXA2 [14]. Besides, the binding signal was 12.2 upbm affinity estimate (log intensity, higher = more binding, comparable within an allelic series) with HOXA4 [15]; 13.7 upbm affinity estimate (log intensity, higher = more binding, comparable within an allelic series) in the experiment with HOXB4 [5]; 13.4 upbm affinity estimate (log intensity, higher = more binding, comparable within an allelic series) in the experiment with HOXA2 [16]; 13.8 upbm affinity estimate (log intensity, higher = more binding, comparable within an allelic series) with HOXA4 [17]; 12.8 upbm affinity estimate (log intensity, higher = more binding, comparable within an allelic series) in the experiment with VAX1 [23]; 12.7 upbm affinity estimate (log intensity, higher = more binding, comparable within an allelic series) with VAX1 [24]. Further, the binding signal with HOXA2 [18] is 11 upbm affinity estimate (log intensity, higher = more binding, comparable within an allelic series); with HOXA7 [25] it was 8.98 upbm affinity estimate (log intensity, higher = more binding, comparable within an allelic series); with HOXA4 [19], 11.7 upbm affinity estimate (log intensity, higher = more binding, comparable within an allelic series); with HOXA2 [20], 12.5 upbm affinity estimate (log intensity, higher = more binding, comparable within an allelic series); with VAX1 [26] it was 12.5 upbm affinity estimate (log intensity, higher = more binding, comparable within an allelic series); in the experiment with HOXB6 [27], 11.7 upbm affinity estimate (log intensity, higher = more binding, comparable within an allelic series).
